# OPRM1-OPRD1 ag: agonists of human mu-delta opioid receptor heterodimerization; P35372+P41143; cells, OPRM1-OPRD1 heterodimerization, luminescence; activation, % at 9.3 µM; 340,000 tested, 0.3% active
# Target sequence (P35372 whole entry, looked up): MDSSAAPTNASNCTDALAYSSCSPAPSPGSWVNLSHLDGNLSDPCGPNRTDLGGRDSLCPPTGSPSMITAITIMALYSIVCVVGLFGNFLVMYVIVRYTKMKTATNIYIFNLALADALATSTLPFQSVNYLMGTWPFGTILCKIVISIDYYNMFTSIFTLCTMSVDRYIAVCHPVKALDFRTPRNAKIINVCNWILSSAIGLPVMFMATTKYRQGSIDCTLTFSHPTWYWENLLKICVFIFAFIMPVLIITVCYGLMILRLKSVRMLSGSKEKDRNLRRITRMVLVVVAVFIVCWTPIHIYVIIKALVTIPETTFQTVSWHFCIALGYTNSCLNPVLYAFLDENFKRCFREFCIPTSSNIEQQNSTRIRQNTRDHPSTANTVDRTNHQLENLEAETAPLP
# Target sequence (P41143 whole entry, looked up): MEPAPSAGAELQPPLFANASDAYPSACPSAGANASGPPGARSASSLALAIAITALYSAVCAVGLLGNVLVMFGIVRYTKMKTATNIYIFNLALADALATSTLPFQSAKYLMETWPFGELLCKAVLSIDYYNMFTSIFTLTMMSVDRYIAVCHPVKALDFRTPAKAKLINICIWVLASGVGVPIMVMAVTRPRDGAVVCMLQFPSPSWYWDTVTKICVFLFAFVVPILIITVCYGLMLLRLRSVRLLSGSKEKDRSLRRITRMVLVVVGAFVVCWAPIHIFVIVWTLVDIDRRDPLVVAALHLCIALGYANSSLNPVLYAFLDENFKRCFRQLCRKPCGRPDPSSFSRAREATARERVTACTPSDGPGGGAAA
# MOR-DOR inv ag: mu-delta opioid heterodimer inverse agonism | AID 504357 | cell-based MOR-DOR heterodimer luminescence | 340,000 tested, 0.21% active | inhibition, % at 9.3 µM | P35372+P41143; in the data active = inhibition above about 22%, passing the limit was not always enough
# HTR5A ag ctr: activates human HTR5A in OPRM1-OPRD1 agonist counter-screen. P47898. HTR5A agonist assay, luminescence, cell-based. activation, % at 9.3 µM. 340,000 tested, 0.61% active. AID 504692; in the data active = activation mostly above about 9.5%, no sharp cut-off; inactive = mostly below about 7.6%
# HTR5A inv ctr: counter-screen for OPRM1-OPRD1 inverse agonists: human HTR5A inverse agonism; P47898; HTR5A cell line, luminescence; inhibition, % at 9.3 µM; 340,000 tested, 0.083% active; AID 504634; in the data active = inhibition mostly above about 23%, no sharp cut-off; inactive = mostly below about 18%
# OPRM1-D1 ag cf: OPRM1-OPRD1 heterodimer agonism, confirmation; shares compounds with OPRM1-OPRD1 ag; cells, MOR-DOR heterodimerization, luminescence complementation; activation, % at 9.3 µM; 830 tested, 45% active
# HTR5A ag ctr2: activates human HTR5A in OPRM1-OPRD1 agonist counter-screen; HTR5A agonist counterscreen, cell luminescence; 830 tested, 8% active; AID 504905; shares compounds with OPRM1-OPRD1 ag; activation, % at 9.3 µM; in the data active = activation above about 17%
# Numbers stand for hits; n = inactive; x = no result shown. Shown are actives, neighbours in structure and some others; about 1.1% of the full set was active somewhere. Cut-off read from the data, not from the text of the source, unless noted: active = activation above about 18%; inactive = the rest.
SMILES,OPRM1-OPRD1 ag,MOR-DOR inv ag,HTR5A ag ctr,HTR5A inv ctr,OPRM1-D1 ag cf,HTR5A ag ctr2
CSc1ccccc1NC(=O)Nc1ccc(Cl)cc1,25.7,n,n,n,n,n
CC1(C)Cc2cccc(OCC(=O)Nc3ccc(OCC(N)=O)cc3)c2O1,n,n,n,n,x,x
CCCCNC(=S)NNC(=O)CCn1cc(C)cn1,n,n,n,n,x,x
Cc1ccc(-c2csc3ncnc(-n4nnc5ccccc54)c23)cc1,22.9,n,n,n,n,n
NC1=C(Br)C(=O)c2ncccc2C1=O,19.6,n,n,n,n,n
CCOc1ccc2nc(NC3=NC(C)(C)C=C(C)N3)nc(C)c2c1,158,n,n,n,n,n
COc1ccc(C(CNC(=O)Cc2cccs2)N(C)C)cc1 (centres undefined),84.8,n,n,n,n,n
Cc1ccc(C2(O)CN(c3ccccc3)C3=[N+]2CCS3)cc1 (centres undefined),76.9,n,n,n,194.2,n
O=C(CCN1C(=O)c2ccccc2C1=O)OCN1C(=O)c2ccccc2C1=O,n,n,n,n,x,x
CC(C)(C)C(=O)N1CCC[C@H]1C(O)(c1ccccc1)c1ccccc1,n,n,n,n,x,x
CN(C)C(CNC(=O)Nc1cccc(Cl)c1)c1cccnc1 (centres undefined),202,n,n,n,n,n
O=c1ccc2cc(S(=O)(=O)N3CCN(c4ccccc4)CC3)ccc2[nH]1,n,n,n,n,x,x
COCCN(C(=O)CCSc1ccc(F)cc1)c1c(N)n(Cc2ccccc2)c(=O)[nH]c1=O,n,n,n,n,x,x
C=CCn1c(=O)c(CCC(=O)Nc2ccc(N3CCOCC3)cc2)nc2cc(C(F)(F)F)ccc21,n,n,n,n,x,x
O=C(CCCn1c(=O)[nH]c2cc(Cl)ccc2c1=O)NC1CCCCCCC1,n,n,n,n,x,x
CC(C)Oc1ccc(S(=O)(=O)N2CCCCC2)cc1NC(=O)CN1C(=O)NC2(CCCC2)C1=O,n,n,n,n,x,x
CCOC(=O)c1c(C)[nH]c(O)c1C=Nc1ccc(Cl)cc1,39,n,n,n,n,n
COc1ccc(/C=N/Nc2c(Cl)cc(Cl)cc2Cl)cc1CN1CCOCC1,30.7,n,n,n,n,n
Cc1ccc(C)c(NC(=O)C(Sc2nc3ccc(C)cc3[nH]2)c2ccccc2)c1 (centres undefined),n,n,n,n,x,x
Cc1ccc2c(c1)C(=O)C(=O)N2CCCOc1ccccc1C,n,n,n,n,x,x
CCOC(=O)C1(CCOc2ccccc2)CCN(Cc2ccc(OC)cc2)CC1,224.2,n,n,n,n,n
COc1ccc(-c2nc(CN3CCC(C(=O)NC4CCCc5ccccc54)CC3)c(C)o2)cc1OC (centres undefined),198.6,n,n,n,38.3,n
CN1C(=O)c2ccccc2N(C)C1c1cccc(O)c1 (centres undefined),n,n,n,n,x,x
COc1cc(OC)cc(C(=O)Nc2ccc(Nc3ccccc3)cc2)c1,n,n,n,n,x,x
CC(=O)c1cccc(N(C(=O)CNC(=O)c2ccco2)C(C(=O)NC2CCCC2)c2ccco2)c1 (centres undefined),n,n,n,n,x,x
SMILES,OPRM1-OPRD1 ag,MOR-DOR inv ag,HTR5A ag ctr,HTR5A inv ctr,OPRM1-D1 ag cf,HTR5A ag ctr2
Cc1cccc(/C(N)=N/OC(=O)CCCc2ccccc2)c1,n,n,n,n,x,x
O=C1Nc2ccc(Br)cc2C1=C1CCCCC1,n,n,n,n,x,x
CC1N(O)C(c2ccc(Cl)cc2Cl)N(O)C1(C)C (centres undefined),n,n,n,n,x,x
CC1(c2ccccc2)CC(C)(C)N2C(=O)C3(C(C#N)=C(N)Oc4cc(O)ccc43)c3cccc1c32 (centres undefined),20.4,n,n,n,47.4,n
CC(C)(C)c1cc(S(=O)(=O)CCc2ccncc2)cc(C(C)(C)C)c1F,n,n,n,n,x,x
Cc1cc(C)c(C)c(S(=O)(=O)NCC(=O)Nc2ccccc2F)c1C,n,n,n,n,x,x
CC(COc1ccccc1)N1CCC(CO)(CCc2ccccc2)CC1 (centres undefined),176.3,n,n,n,n,n
O=C(Cn1cnc([N+](=O)[O-])c1)c1ccc(Cl)cc1,n,n,n,n,x,x
O=C(O/N=C1/CCCc2occc21)c1ccc(Cl)cc1Cl,n,n,n,n,x,x
CCN(CC)S(=O)(=O)c1cccc(NC(=O)c2cccc(S(=O)(=O)N3CCCC3)c2)c1,n,n,n,n,x,x
CC(C)c1ccccc1NC(=O)c1cccc(NC(=O)c2ccccc2)c1,48,n,n,n,n,n
O=C(Nc1ccc(NC(=O)c2ccc(Cl)c(S(=O)(=O)N3CCOCC3)c2)cc1)c1ccccc1,n,n,n,n,x,x
Cc1cc(Cl)ccc1OCC(=O)N[C@@H](Cc1ccccc1)c1nc2ccccc2[nH]1,24.1,n,n,n,44.2,n
CN(C)C(CNC(=S)Nc1ccccc1Cl)c1cccnc1 (centres undefined),407.0,n,n,n,386.6,n
COc1ccc2cc3cc(C(=O)Nc4cc(OC)c(OC)c(OC)c4)oc3nc2c1,20,n,n,n,21,n
CN(C)C(CNC(=S)Nc1ccccc1)c1cccnc1 (centres undefined),108.0,n,n,n,103.0,n
COCc1c(C(=O)N/N=C/c2cccc3ccccc23)nnn1-c1nonc1N,26.7,n,n,n,n,n
O=C1C2=C(NC(=S)NC2c2ccc(Cl)cc2)NC(c2ccc(Cl)cc2)N1c1ccc(Cl)cc1 (centres undefined),n,n,n,n,x,x
CN1CCC(CC(C(=O)N2CCCC2)(c2ccccc2)c2ccccc2)C1 (centres undefined),63.2,n,n,n,n,n
NC(N)=N/N=C/c1ccccc1,n,n,n,n,x,x
CCOC(=O)C1=C(c2ccccc2)NC(=O)NC1c1ccc(O)c(Cl)c1 (centres undefined),103,n,31,n,82,28
Cn1cnc([N+](=O)[O-])c1S(=O)(=O)Oc1cccc2ccccc12,n,n,n,n,x,x
O=S(=O)(Nc1cc(Cl)ccc1-n1cncn1)c1ccccc1Cl,72.8,n,n,n,n,n
O=C(COc1coc(CN2CCc3ccccc3C2)cc1=O)Nc1ccc(F)cc1,n,n,n,n,x,x
Cc1cccn2cc(-c3ccc(NC(=O)Cc4ccccc4)cc3)nc12,38.9,n,17.2,n,n,n
O=C(c1cccc(S(=O)(=O)Nc2ccc(F)cc2)c1)N1CCOCC1,n,n,n,n,x,x
CCOC(=O)c1c2c(n(-c3ccc(OC)cc3)c1C)C(=O)C(=O)c1ccccc1-2,20,n,n,n,n,n
COc1cccc(C2N(c3ccccc3)CCN2c2ccccc2)c1OC,n,n,n,n,x,x
Fc1ccc(CN2CCN(C(c3ccccc3)c3ccccc3)CC2)cc1,n,n,n,n,x,x

# From PubChem
